Bioassay records: PubChem BioAssay, National Center for Advancing Translational Sciences (NCATS)
Only some compounds are listed: those with a hit (about 19% of all), similar ones and a draw of the others.
TGFb SMAD3 inh: qHTS for Inhibitors of TGF-b. Potency, µM (top dose mostly 46.1 µM), hits mostly inhibitors. HepG2 CAGA-GFP TGF-b/SMAD3 reporter, GFP fluorescence, 18 h; TGF-beta stimulated, 500 pg/mL final. 410,000 compounds, 1.2% hits; further: nearly all actives have a fitted effect of over 65% in size
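First, reporter cells (HEPG2 CAGA-GFP) rested 2 h at 37 degrees C. Next, compounds were pinned in and TGF-beta added to 500 pg/mL final. After 18 h, GFP was imaged per cell and summed per well.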
IL-1B inflam inh: qHTS for Inhibitors of Inflammasome Signaling: IL-1-beta AlphaLISA Primary Screen; THP-1 LPS/ATP IL-1B secretion, AlphaLISA, 16 h; active compounds read low; activity change, % at 57.5 µM; 360,000 compounds, 4.7% hits; in the data active means activity change below about -50%; inconclusive means mostly about -30% to -49%
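THP-1 cells pretreated 1 hr with compounds (up to 57.5 uM final), then stimulated with LPS (250 ng/mL final) plus ATP (1.25 mM final); secreted IL-1B measured by AlphaLISA after 16 hr, decreased signal indicating inhibition.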
S-ASM inh: Inhibitors of Secretory Acid Sphingomyelinase (S-ASM): qHTS. Potency, µM (doses to about 57.5 µM), usual class: inhibitors. 340,000 compounds, 0.006% hits. placental ASM, HMU-PC fluorogenic substrate, 60 min. Sphingomyelin phosphodiesterase (Homo sapiens), P17405. AID 504937, 2011
Target sequence (P17405 47-631 limits assumed): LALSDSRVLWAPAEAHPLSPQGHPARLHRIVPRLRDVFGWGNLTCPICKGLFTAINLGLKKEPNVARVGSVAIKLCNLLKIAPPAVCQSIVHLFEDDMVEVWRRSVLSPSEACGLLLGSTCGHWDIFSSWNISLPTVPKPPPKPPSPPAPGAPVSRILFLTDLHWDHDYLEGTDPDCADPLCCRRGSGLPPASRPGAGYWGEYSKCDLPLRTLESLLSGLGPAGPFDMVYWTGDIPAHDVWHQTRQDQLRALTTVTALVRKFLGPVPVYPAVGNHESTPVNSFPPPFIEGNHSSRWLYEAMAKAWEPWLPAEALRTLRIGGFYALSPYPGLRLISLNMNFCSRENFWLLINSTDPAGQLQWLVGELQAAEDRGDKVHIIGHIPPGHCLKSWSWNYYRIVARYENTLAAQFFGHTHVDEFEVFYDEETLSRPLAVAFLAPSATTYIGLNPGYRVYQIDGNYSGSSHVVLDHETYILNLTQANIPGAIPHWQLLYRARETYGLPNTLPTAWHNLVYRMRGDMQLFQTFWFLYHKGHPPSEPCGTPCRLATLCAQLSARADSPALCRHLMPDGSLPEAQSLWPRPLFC
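qHTS format. ASM enzyme prepared from human placenta hydrolyses the fluorogenic substrate HMU-PC0 (9 uM final) over 60 min at 37 °C after a 10 min compound preincubation.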
TDP1 cell CPT: qHTS for Inhibitors of human tyrosyl-DNA phosphodiesterase 1 (TDP1): qHTS in cells in presence of CPT | chicken DT40 Tdp1-/-;hTDP1 cells + 20 nM CPT, ATP luminescence, 48 h | Potency, µM (highest dose often 46.2 µM), usual class: inhibitors | 420,000 compounds, 12% hits | AID 686979, 2013; further: nearly all actives have a fitted effect of over 55% in size
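Chicken DT40 Tdp1-/- cells stably complemented with human TDP1 were seeded at 400 cells/well in medium containing 20 nM camptothecin, exposed to pin-transferred compounds, and grown at 37 °C for at least 48 hr. Viability was read as ATP luminescence.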
HepG2 viability: qHTS for Inhibitors of TGF-b: Cytotox Counterscreen. HepG2 CAGA-GFP viability, ATP luminescence, 18 h. Potency, µM (doses to about 46.1 µM), most hits filed as cytotoxic. 410,000 compounds, 0.76% hits. AID 588856, 2011
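HepG2 CAGA-GFP cells (1000/well, DMEM with 1% FBS) received compound, then TGF-beta at 500 pg/mL final, and were incubated 18 hours at 37 degrees C. Viability was read by CellTiter-Glo luminescence. Media-only wells were set as complete cell-killing and DMSO as no toxicity.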
DT40 TDP1 no CPT: qHTS for Inhibitors of human tyrosyl-DNA phosphodiesterase 1 (TDP1): qHTS in cells in absence of CPT; DT40 Tdp1-/- hTDP1 cells, no CPT, ATP luminescence, 48 h; Potency, µM (highest dose often 46.2 µM), actives largely listed as inhibitors; 420,000 compounds, 15% hits; AID 686978, 2013; further: nearly all actives have a fitted effect of over 55% in size
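Seeded 400 DT40-hTDP1 cells/well (vehicle DMSO, no 20 nM CPT); pinned compounds; ≥48 hr at 37 °C; CellTiter-Glo luminescence as viability measure.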
A number is an active result. Unless noted, the call rests on the fitted dose curve; in most records, active means well fitted curve in the direction sought with a large enough effect; inconclusive means small, poorly fitted or top-dose-only effect, or another doubt; inactive means no such curve, though single readings can be large; an effect the other way counts as inactive or inconclusive.

How did Cc1ccc(S(=O)(=O)N2[C@@H](c3ccc(Br)cc3)C(C(=O)O)=C[C@H]2C(C)(C)C)cc1 do in these assays?
TGFb SMAD3 inh: inactive; IL-1B inflam inh: inactive; S-ASM inh: inactive; TDP1 cell CPT: inactive; HepG2 viability: inactive; DT40 TDP1 no CPT: inconclusive

How did Cc1nc2cc(C(=O)NCCC3=CCCCC3)ccc2n1-c1ccc(Br)cc1 do in these assays?
TGFb SMAD3 inh: inconclusive; TDP1 cell CPT: inconclusive; HepG2 viability: inactive; DT40 TDP1 no CPT: inconclusive

Results for Cc1cccc(C)c1NC(=S)NCCSc1ccc(Cl)cc1 ?
TGFb SMAD3 inh: inconclusive; IL-1B inflam inh: -72; S-ASM inh: inactive; TDP1 cell CPT: inconclusive; HepG2 viability: inactive; DT40 TDP1 no CPT: inconclusive

What do the screens show for `COCCCNc1ncnc2ccc(C)cc12`?
TGFb SMAD3 inh: inconclusive; IL-1B inflam inh: inactive; S-ASM inh: inactive; TDP1 cell CPT: 16.4µM; HepG2 viability: inactive; DT40 TDP1 no CPT: 18.4µM

Results for COc1ccc(CNS(=O)(=O)c2cc(Br)cc3c2N(C(C)=O)C(C)C3)cc1 (configuration not stated) ?
TGFb SMAD3 inh: inactive; IL-1B inflam inh: inactive; S-ASM inh: inactive; TDP1 cell CPT: inconclusive; HepG2 viability: inactive; DT40 TDP1 no CPT: inconclusive

How did Cc1nn(-c2nc(-c3ccc(F)cc3)cc(C(F)(F)F)n2)c(C)c1Br do in these assays?
TGFb SMAD3 inh: inactive; TDP1 cell CPT: inconclusive; HepG2 viability: inactive; DT40 TDP1 no CPT: 18.4µM

How did O=C1N=C2N(CCN3CCCCC3)c3ccccc3N2/C1=C\c1ccc([N+](=O)[O-])s1 do in these assays?
TGFb SMAD3 inh: inactive; IL-1B inflam inh: inactive; S-ASM inh: inactive; TDP1 cell CPT: 9.2µM; HepG2 viability: inactive; DT40 TDP1 no CPT: inconclusive

What do the screens show for `CCCCCn1c(=O)[nH]c2cc(C(=O)N3CCN(c4cccc(OC)c4)CC3)ccc2c1=O`?
TGFb SMAD3 inh: inconclusive; TDP1 cell CPT: 23.1µM; HepG2 viability: inactive; DT40 TDP1 no CPT: 14.6µM

How did C[C@H]1COC(=O)[C@H](CC(=O)OC(C)(C)C)C/C=C\C[C@H](CC(=O)N(CCO)Cc2ccccc2)C(=O)N1 do in these assays?
TGFb SMAD3 inh: inactive; IL-1B inflam inh: inactive; S-ASM inh: inactive; TDP1 cell CPT: inactive; HepG2 viability: inactive; DT40 TDP1 no CPT: inactive

How did Cn1nnnc1SCC(=O)Nc1nc(-c2ccc(F)c(F)c2)cs1 do in these assays?
TGFb SMAD3 inh: inactive; IL-1B inflam inh: inactive; S-ASM inh: inactive; TDP1 cell CPT: inconclusive; HepG2 viability: inactive; DT40 TDP1 no CPT: inconclusive

How did Cc1ccccc1NC(=S)NC(C)CCc1ccccc1 (configuration not stated) do in these assays?
TGFb SMAD3 inh: inactive; IL-1B inflam inh: inactive; S-ASM inh: inactive; TDP1 cell CPT: inconclusive; HepG2 viability: inactive; DT40 TDP1 no CPT: 21µM

Results for COc1cccc(-c2nc3c(C#N)c[nH]n3c2NC2CCC(C)CC2)c1 (configuration not stated) ?
TGFb SMAD3 inh: inactive; TDP1 cell CPT: inconclusive; HepG2 viability: inactive; DT40 TDP1 no CPT: inconclusive

Results for Cc1ccc(CC(=O)Nc2nccs2)cc1C ?
TGFb SMAD3 inh: inactive; IL-1B inflam inh: inactive; S-ASM inh: inactive; TDP1 cell CPT: inactive; HepG2 viability: inactive; DT40 TDP1 no CPT: inactive

Results for COc1ccc(C(=O)c2sc(Nc3ccccc3)c(C(=O)Nc3ccc(OC)c(OC)c3)c2N)cc1 ?
TGFb SMAD3 inh: inactive; IL-1B inflam inh: inactive; S-ASM inh: inconclusive; TDP1 cell CPT: 25.9µM; HepG2 viability: inactive; DT40 TDP1 no CPT: 16.4µM

Results for CCCN(C(=O)c1ccc(N2CCCC2=O)cc1)C1CCS(=O)(=O)C1 (configuration not stated) ?
TGFb SMAD3 inh: inactive; IL-1B inflam inh: inactive; S-ASM inh: inactive; TDP1 cell CPT: inactive; HepG2 viability: inactive; DT40 TDP1 no CPT: inactive

What do the screens show for `COc1cc(/C=N/Nc2ccc([N+](=O)[O-])cc2S(=O)(=O)N2CCOCC2)cc(OC)c1OC`?
TGFb SMAD3 inh: inactive; IL-1B inflam inh: inactive; S-ASM inh: inactive; TDP1 cell CPT: inactive; HepG2 viability: inactive; DT40 TDP1 no CPT: inconclusive

Results for Cc1cc(CN2CCN(CCC#N)CC2)c(O)c(C2(C)CCCCC2)c1 ?
TGFb SMAD3 inh: inactive; IL-1B inflam inh: inactive; S-ASM inh: inactive; TDP1 cell CPT: 16µM; HepG2 viability: inactive; DT40 TDP1 no CPT: 21µM

What do the screens show for `CN(CC(=O)Nc1ccccc1Cl)C(=O)Cn1nnc(-c2ccc(F)cc2)n1`?
TGFb SMAD3 inh: inactive; IL-1B inflam inh: inactive; S-ASM inh: inactive; TDP1 cell CPT: inactive; HepG2 viability: inactive; DT40 TDP1 no CPT: inconclusive

How did COc1cc(=O)n2c(c1C(=O)NC(C)c1ccco1)CCN(Cc1ccccc1Cl)CC2 (configuration not stated) do in these assays?
TDP1 cell CPT: inactive; DT40 TDP1 no CPT: inactive

Results for COc1ccc(S(=O)(=O)N2CCC3(CC2)OCCN3S(=O)(=O)c2ccc(C)cc2)cc1OC ?
TGFb SMAD3 inh: inactive; IL-1B inflam inh: inactive; S-ASM inh: inactive; TDP1 cell CPT: inactive; HepG2 viability: inactive; DT40 TDP1 no CPT: inactive

How did O=C(NCCCN1CCOCC1)c1ccc2c(c1)N(Cc1ccc(Cl)cc1)C(=O)c1ccccc1S2=O (configuration not stated) do in these assays?
TGFb SMAD3 inh: inconclusive; IL-1B inflam inh: inactive; S-ASM inh: inactive; TDP1 cell CPT: inconclusive; HepG2 viability: inactive; DT40 TDP1 no CPT: inconclusive

How did O=[N+]([O-])c1ccc(OCC2CC(c3ccccc3)=NO2)cc1 (configuration not stated) do in these assays?
TGFb SMAD3 inh: inactive; IL-1B inflam inh: inactive; S-ASM inh: inactive; TDP1 cell CPT: inactive; HepG2 viability: inactive; DT40 TDP1 no CPT: inconclusive

How did CCN(CC)S(=O)(=O)c1ccc(N2CCOCC2)c(NC(=O)COc2ccccc2C)c1 do in these assays?
TGFb SMAD3 inh: inactive; IL-1B inflam inh: -55.8; S-ASM inh: inactive; TDP1 cell CPT: 20.6µM; HepG2 viability: inactive; DT40 TDP1 no CPT: 18.4µM

What do the screens show for `COCC#Cc1ccc2c(c1)O[C@@H](CN(C)S(=O)(=O)c1cccc(F)c1)[C@@H](C)CN([C@H](C)CO)S2(=O)=O`?
TGFb SMAD3 inh: inactive; IL-1B inflam inh: inactive; TDP1 cell CPT: inconclusive; HepG2 viability: inactive; DT40 TDP1 no CPT: 18.4µM
